Assay results taken from PubChem BioAssay (NCATS).
Records with an inconclusive call do not appear. A number with no mark means an inactive call. Calls come from the whole dose curve; as a rule, active = well fitted inhibition curve with a large enough effect; inconclusive = small, poorly fitted or top-dose-only effect; inactive = flat fitted curve, though single readings scatter.

Biological target: Calcium and integrin-binding protein 1 (Homo sapiens) (UniProt Q99828)
Test: Primary qHTS for Identification of Calcium Integrin Binding Protein 1 (CIB1) Competitor (AID 1508620);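 note: GST tagged CIB1 binding a fluorescein labelled alphaIIb integrin peptide tracer; top concentration of the series differs between compounds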
Details: CIB1-GST / FITC-alphaIIb peptide fluorescence polarization; series mostly up to 114 µM; activity change, negative = inhibition: at the top concentration
Procedure, shortened: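 Fluorescence polarization competition: CIB1-GST (1 uM final) preincubated with compound 15 min at room temperature, then FITC-labeled alphaIIb peptide (100 nM final) added for another 15 min. Polarization read at Ex 480/Em 540.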
% is set by controls: 0 for no effect and ±100 for the full control effect.

Calcium and integrin-binding protein 1 (Homo sapiens), sequence (Q99828 whole entry, looked up): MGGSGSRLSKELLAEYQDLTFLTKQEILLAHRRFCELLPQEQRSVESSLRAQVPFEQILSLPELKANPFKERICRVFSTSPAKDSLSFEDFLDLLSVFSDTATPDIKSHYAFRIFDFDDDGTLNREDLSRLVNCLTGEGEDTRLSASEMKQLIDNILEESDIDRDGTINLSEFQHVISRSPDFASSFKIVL

SMILES | activity change, negative = inhibition
COc1ccc2c(OC)c3ccoc3nc2c1OC | 0.975%
CN(C)CCCCC(=O)Nc1ccc(NC(=S)NC(=O)c2ccc(C(C)(C)C)cc2)cc1 | -12.3%
CC(=O)c1ccc2c(c1)C(O)C(C(C)(C)O)O2 (stereo not drawn) | -4.68%
CN(C)c1ccc2c(c1)OC(N)=C(C#N)C2c1cccc(C(F)(F)F)c1 (stereo not drawn) | 61.9%
CC1OC(OC2C(C)OC(OC3C(O)C(CO)OC(O[C@H]4CC[C@@]5(C)C(CC[C@]6(C)C5CC=C5C7[C@@H](C)[C@H](C)CC[C@]7(C(=O)O)CC[C@]56C(=O)O)C4(C)C)C3O)C(O)C2O)C(O)C(O)C1O (stereo partly drawn) | 3.19% [at 30.2 µM]
CC[C@H]1OC(=O)[C@H](C)[C@@H](O[C@H]2C[C@@](C)(OC)[C@@H](O)[C@H](C)O2)[C@H](C)[C@@H](O[C@@H]2O[C@H](C)C[C@H](N(C)C)[C@H]2O)[C@](C)(O)C[C@@H](C)C(=O)[C@H](C)[C@H]2OC(=O)O[C@@]21C | 4.73%
CCOc1ccc(S(=O)(=O)n2c(C)nc3ccccc32)cc1 | -4.7% [at 57.7 µM]
C[C@@H]1C(=O)O[C@H]2[C@@H](O)C34[C@H]5C[C@@H](C(C)(C)C)C36[C@@H](OC(=O)[C@@H]6O)O[C@@]4(C(=O)O5)[C@@]12O (stereo partly drawn) | -1.82%
C[C@@H]1O[C@@H](O[C@H]2[C@H](OC(=O)[C@]34CCC(C)(C)C[C@H]3C3=CCC5[C@@]6(C)CC[C@H](O[C@@H]7O[C@H](C(=O)O)[C@@H](O)[C@H](O)[C@H]7O[C@@H]7O[C@H](CO)[C@H](O)[C@H](O)[C@H]7O)[C@@](C)(C=O)C6CC[C@@]5(C)[C@]3(C)C[C@H]4O)O[C@H](C)[C@H](O[C@@H]3O[C@H](C)[C@H](O)[C@H](O)[C@H]3O)[C@@H]2O)[C@H](O)[C@H](O)[C@H]1O[C@@H]1OC[C@@H](O)[C@H](O[C@@H]2O[C@H](CO)[C@@H](O)[C@H](O)[C@H]2O)[C@H]1O (stereo partly drawn) | -0.579% [at 12.4 µM]
C=CC(C)(O)C(O)CC1C(C)(O)C(O)C(O)C2C(C)(C)CCCC21C (stereo not drawn) | -4.03% [at 57.7 µM]
CC1(C)CCCC2(C)C1CC(=O)C13CC(CCC12)C(O)(CO)C3 (stereo not drawn) | 1.17% [at 57.7 µM]
CNS(=O)(=O)CC1CCC(N(C)c2ncnc3[nH]ccc23)CC1 (stereo not drawn) | 2.85%
OC/C=C/C=C/[C@H]1Cc2cc(O)cc(O)c2O1 | -16%
CC1(C)C2CC(OC3OC(COC4OCC(O)(CO)C4O)C(O)C(O)C3O)C1(C)CC2O (stereo not drawn) | -3.88% [at 57.7 µM]
CC/C=C/CC1=C(CCCCC(CCC(=O)O)OC(C)=O)CCC1=O (stereo not drawn) | -19.2% [at 57.7 µM]
CC(C)(O)CC(CO)NC(=O)CC(O)CC(=O)Cc1ccccc1 (stereo not drawn) | -15.6% [at 57.7 µM]
Cc1cc(Nc2ccc(NC(=O)c3ccc(Nc4ccnc5ccccc45)cc3)cc2)nc(N)n1 | 4.67%
CCCCc1nc2cc(/C=C/C(=O)NO)ccc2n1CCN(CC)CC | 4.47%
CC(=O)OC1CC2(C)C3=CCC4(C)C5C(O)C(O)C(C(C)C)C5(C)CCC4(C)C3CCC2C(C)(C)C1OC1OC(CO)C(O)C(O)C1O (stereo not drawn) | -2.17% [at 30.2 µM]

SMILES | activity change, negative = inhibition
O=S(=O)(NC1CCC(c2cc(F)ccc2F)(S(=O)(=O)c2ccc(Cl)cc2)CC1)C(F)(F)F (stereo not drawn) | 4.5%
COc1cc([C@H]2c3cc(O)c(OC)cc3C[C@@H](CO[C@@H]3O[C@H](CO)[C@@H](O)[C@H](O)[C@H]3O)[C@@H]2CO)ccc1O | 0.877% [at 57.7 µM]
CC(=O)O[C@H]1CC(C)(C)CC2[C@@]13[C@H](O)C[C@]1(C)[C@@]2(CCC2[C@@]4(C)CC[C@H](O[C@@H]5OC[C@H](O[C@@H]6O[C@H](CO)[C@@H](O)[C@H](O)[C@H]6O[C@@H]6OC[C@@H](O)[C@H](O)[C@H]6O)[C@H](O)[C@H]5O[C@@H]5O[C@H](CO)[C@@H](O)[C@H](O)[C@H]5O)C(C)(C)C4CC[C@]21C)O[C@@H]3O (stereo partly drawn) | -4.98% [at 30.2 µM]
CC1=C(/C=C/C(C)=C\C=C\C(C)=C/C(=O)O)C(C)(C)CCC1 | 4.64%
C/C(=C/CO)CC[C@@H]1[C@@](C)(O)CCC2C(C)(C)CCC[C@]21C (stereo partly drawn) | -0.454% [at 57.7 µM]
CC1CCC2C(C)(C)[C@@H](O)CC[C@]2(C)C12Cc1c(O)cc3c(c1O2)CN(C(CCC(=O)O)C(=O)O)C3=O (stereo partly drawn) | 4.1% [at 57.7 µM]
C/C=C/c1cc(OC)c2c(c1)[C@@H](C)[C@@H](c1ccc(O)c(OC)c1)O2 | -4.69% [at 57.7 µM]
CO[C@H]1/C=C/[C@@](C)(O)/C=C/C(=O)O[C@H](C)[C@@H](C)CC/C=C/1C | 9.27% [at 57.7 µM]
CC(C)(O)c1ccc2c(c1)C(O)C[C@H]1[C@](C)(C(=O)O)CCC[C@]21C (stereo partly drawn) | 0.881% [at 57.7 µM]
O=C(O)c1cc(-c2c(-c3ccccc3)nn3ccccc23)n[nH]c1=O | -1.79%
CCN(CC)Cc1ccc(C(=O)N(CCc2ccccc2OC)[C@@H]2CCNC2)cc1 | 2.33% [at 57.7 µM]
CC1CCC2C(C(=O)O)=COC(O[C@@H]3O[C@H](CO)[C@@H](O)[C@H](O)[C@H]3O)C12 (stereo partly drawn) | -13.5% [at 57.7 µM]
C[C@@H]1COCCN1c1cc(C2(S(C)(=O)=O)CC2)nc(-c2cccc3[nH]ccc23)n1 | 4.33%
CC1CC(O)/C=C/C(O)C(O)CC(=O)Cc2c(Cl)c(O)cc(O)c2C(=O)O1 (stereo not drawn) | -3.8% [at 57.7 µM]
O=C(CSc1nc2c(c(=O)n1-c1ccccc1)SCC2)Nc1ccc(-c2ccccc2)cn1 | -0.0397%
COc1cc2ncnc(Nc3cccc(O)c3)c2cc1OC | -0.483%
C[C@H]1C(=O)N2c3ccccc3[C@@]3(O)C[C@@H]4C(=O)N[C@](C)(c5nc6ccccc6c(=O)n54)N1[C@@H]23 | -1.47% [at 57.7 µM]
COc1ccc(-c2cnc(-c3cccc4c3-c3ccccc3C4=O)o2)cc1 | 3.94% [at 57.7 µM]
CC12CCC(OC3OC(CO)C(O)C(OC4OC(CO)C(O)C(O)C4O)C3O)CC1=CCC1C2CCC2(C)/C(=C3/COC(=O)C3)CCC12O (stereo not drawn) | 1.64% [at 30.2 µM]
